Screening data from PubChem.
Most compounds without a hit are left out; they make up all but 3.9% or so of the library.
PLCg1 inh – PLC-gamma1 (human) inhibition, primary screen | purified PLC-gamma1, fluorogenic substrate, fluorescence | AID 720700 | inhibition, % at 12.2 µM | P19174 | hit rate 0.84% among 370,000; in the data active = inhibition above about 9.5%
Yeast superoxide – caloric restriction mimetics inhibiting age-related superoxide in yeast | S. cerevisiae aged cells, superoxide DHE fluorescence; active compounds read low | superoxide response (% of plate mean), % at 10 µM | hit rate 0.18% among 330,000 | AID 2690;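 active = superoxide response under a set limit, about three screen SD below normal, cut at about 65% in these data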;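 also: yeast aged for seven days with compound at 30 °C before DHE staining; 100% = average MFI of all compound-treated wells on the plate with controls excluded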
HIF activator – HIF pathway transcriptional activation; U2OS HRE-luciferase reporter, luminescence; normalized: DMSO 0%, desferrioxamine 100%; activation, % at 7.5 µM (by protocol); hit rate 0.32% among 300,000;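 active = mean activation of at least 10% of the iron chelator positive control signal, with at least half of replicates also reaching 10%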
AHR act – activators of human aryl hydrocarbon receptor; P35869; AHR-responsive luciferase reporter cells, luminescence; activation, % at 5 µM; hit rate 2.5% among 320,000; in the data active = activation above about 47%;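 also: 0% = vehicle wells and 100% = reference agonist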
PLC-beta3 inh – blocks human PLC-beta3 enzyme activity; Q01970; Purified PLC-beta3, fluorogenic substrate, fluorescence; inhibition, % at 12.2 µM; hit rate 0.18% among 370,000; AID 720704; in the data active = inhibition above about 11%;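 also: 0% = median of compound wells on plate and 100% = full blocker control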
HGIII-sPLA2 inh – Inhibits HGIII-sPLA2 liposome hydrolysis, primary screen | hit rate 0.56% among 370,000 | AID 743126 | QFRET BODIPY PC-A2 liposome hydrolysis, fluorescence | inhibition, % at 12.2 µM;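 active = inhibition above mean plus 3 SD of compounds lying within the high and low control bounds, cut at about 19% in these data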;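 also: 0% = median of test compound wells and 100% = no enzyme DMSO wells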
Target sequence (Q9NZ20 whole entry, looked up): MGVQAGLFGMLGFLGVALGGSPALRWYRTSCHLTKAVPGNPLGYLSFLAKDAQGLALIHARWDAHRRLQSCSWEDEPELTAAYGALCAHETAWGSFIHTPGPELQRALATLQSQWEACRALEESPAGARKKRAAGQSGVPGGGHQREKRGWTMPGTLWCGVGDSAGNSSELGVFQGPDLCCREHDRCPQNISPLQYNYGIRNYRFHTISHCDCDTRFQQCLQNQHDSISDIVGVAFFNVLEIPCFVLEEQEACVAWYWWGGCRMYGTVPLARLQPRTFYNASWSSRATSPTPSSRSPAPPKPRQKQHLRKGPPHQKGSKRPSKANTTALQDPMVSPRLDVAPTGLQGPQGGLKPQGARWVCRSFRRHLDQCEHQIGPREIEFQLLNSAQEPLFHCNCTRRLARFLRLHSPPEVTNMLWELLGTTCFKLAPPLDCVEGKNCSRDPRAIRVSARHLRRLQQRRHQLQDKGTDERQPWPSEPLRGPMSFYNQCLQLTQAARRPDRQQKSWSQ
* hit, by the source's call; i = inactive; . = not tested or not shown.

SMILES | PLCg1 inh | Yeast superoxide | HIF activator | AHR act | PLC-beta3 inh | HGIII-sPLA2 inh
O=C(CSc1ccc(-c2cccnc2)nn1)Nc1ccc(F)cc1F | -3 | 91 | 0 | 65* | -9 | 4
CC1=Nc2ccccc2/C1=C/c1sc(=N)n(-c2nccs2)c1O | . | 116 | 0 | 73* | . | .
C=CCc1cccc(/C=N/NC(=O)CNc2ccccc2OC)c1O | -10 | 111 | 1 | 61* | -10 | 2
COc1ccc(-c2sc3ccc(OC)cc3c2C#Cc2cncn2C)cc1 | -113 | 107 | . | 75* | -120 | -34
O=C1CNCc2[nH]c3ccccc3c2N1c1ccccc1 | -53 | 91 | 1 | 54* | -73 | 0
O=C(NC(=S)Nc1ccccn1)c1cccc([N+](=O)[O-])c1 | 1 | 84 | 709* | 11 | -6 | 8
CCCCCc1nnc(NC(=O)C2CCCO2)s1 (configuration not stated) | 3 | 90 | 2 | 5 | 0 | 7
CC(C)c1ccc(C(O)Cc2nc3ccccc3n2C)cc1 (configuration not stated) | 2 | 109 | 2 | 70* | -34 | -3
Cc1ccc(-c2nc(NCCN(C)C)c3ccccc3n2)cc1 | -4 | 98 | 2 | 43 | -10 | -11
C/C(=N\NC(=O)c1c(C)nc2ccccn12)c1ccccc1F | 1 | 106 | 0 | 6 | -2 | 1
O=C(Nc1nc(-c2ccccc2)ns1)c1cccs1 | -2 | 114 | 1 | 106* | -6 | 1
c1ccc2sc(Nc3nc4cc5c(cc4s3)OCO5)nc2c1 | -141 | 98 | 2 | 137* | -155 | 12
Cc1nc(SCC(=O)Nc2nccs2)c(C#N)c(C)c1C | -113 | 107 | . | 64* | -152 | 4
O=C1c2ccccc2C(=O)N1OCCOCCOCCON1C(=O)c2ccccc2C1=O | 2 | 99 | 0 | 8 | -1 | 0
COc1cccc(/C=N/Nc2nc3ccccc3n3cnnc23)c1 | 0 | 94 | 360* | 58* | -1 | 5
O=[N+]([O-])c1ccc(Nc2nc(N/N=C\c3ccc4c(c3)OCO4)nc(N3CCCCC3)n2)cc1 | 3 | 104 | 1 | 71* | 4 | -2
COc1ccc2c(c1)[C@@]1(NCCc3c1[nH]c1ccc(OC)cc31)C(=O)N2C | -2 | . | . | . | 1 | 2
C/C(=N/NC(=O)c1ccc(Br)o1)c1ccncc1 | -4 | 106 | 0 | 50* | -3 | 2
O=C(O)C(Cc1ccccc1)N1C(=O)/C(=C/C=C/c2ccco2)SC1=S (configuration not stated) | -1 | . | 0 | . | -38 | 1
N#CCCN/N=C(/Cc1nc2ccccc2[nH]1)c1ccc(Cl)cc1 | . | 107 | 1 | 48* | . | .
O=C(/C=C/c1cccc(F)c1)Nc1nccs1 | 1 | 109 | 1 | 19 | 0 | -4
CCC1CCCCN1CCCNC(=O)c1cn(CC)c2ccc(S(=O)(=O)N(C)C3CCCCC3)cc2c1=O (configuration not stated) | 0 | 124 | 0 | 10 | -5 | -2
COc1cc(/C=N/Nc2nc3ccccc3s2)ccc1OC(=O)c1ccccc1F | -6 | 93 | 4 | 78* | -1 | 6
COc1ccc(-n2ncc3c2CC(C)(C)CC3NC(=O)c2ccnn2C)cc1 (configuration not stated) | 0 | 90 | 0 | 0 | -3 | -2
Cc1ccc(NC(=O)C2CCCN(c3ncccn3)C2)cc1F (configuration not stated) | -7 | 103 | 3 | 17 | -11 | 6
SMILES | PLCg1 inh | Yeast superoxide | HIF activator | AHR act | PLC-beta3 inh | HGIII-sPLA2 inh
O=C(/C=C/c1ccc(Cl)cc1)N1CCN(CCN2C(=O)c3cccc4cccc(c34)C2=O)CC1 | 3 | . | . | . | -7 | 4
COc1ccccc1N(CC(=O)NC1CCCCC1)S(=O)(=O)c1ccccc1 | -1 | 100 | 0 | 1 | -5 | 3
O=C(NCc1ccccc1)N1CCN(Cc2nc3ccccc3c(=O)[nH]2)CC1 | 2 | . | . | . | 3 | 3
COc1cccc2cc(-c3nc(-c4cccs4)cs3)c(=O)oc12 | -89 | 102 | 6 | 48* | -123 | 1
Cc1cccc(C)c1-n1nnnc1C(c1ccnc2ccccc12)N1CCCN(C(=O)OC(C)(C)C)CC1 (configuration not stated) | 2 | . | . | . | 2 | 1
O=C(CNC(=O)c1ccco1)NNC(=O)c1cccc(Cl)c1 | 3 | 77 | . | 3 | -10 | 10
C#CCn1cc(/C=C2\NC(=O)NC2=O)c2ccccc21 | -1 | 103 | 1 | 77* | -8 | -5
O=C([C@@H]1C[C@H]1c1ccccc1)N1CCC(Oc2cccnc2)CC1 | 3 | . | . | . | 5 | 2
CC(=O)CC[C@H]1CC[C@]2(CCCN(C(=O)C3CCCCC3)C2)O1 | -2 | . | . | . | 4 | -1
CCCCc1cc(=O)oc2c(C)c(OCC(=O)NCC3CCC(C(=O)O)CC3)ccc12 (configuration not stated) | 0 | 111 | 0 | -1 | 0 | 4
O=c1c2c(nc3c(-c4ccc(Cl)cc4)c[nH]n13)CCCC2 | -18 | 97 | 0 | 67* | -19 | 7
CC1=[N+](CC(=O)c2ccccc2)CCn2cccc21 | -90 | 100 | 1 | 47* | -100 | 7
COC(=O)c1sccc1NC(=O)/C=C\c1ccc(Cl)cc1Cl | -1 | . | . | . | 0 | 2
Cc1ccc(-c2c(C(=O)N/N=C/c3cccnc3)nnn2-c2nonc2N)cc1 | 0 | 100 | 0 | 14 | -9 | -11
CCCC[C@@H]1C(=O)N2N=C(c3ccccc3)c3ccccc3[C@H]2N2N=C(c3ccccc3)c3ccccc3[C@@H]12 | -12 | . | . | . | -26 | 1
Cc1ccc(-n2c(C)cc(C(=O)COc3c(CO)cc(F)cc3CO)c2C)cc1C | 0 | 102 | 0 | -1 | -2 | -6
CCOC(=O)c1c(Nc2ccccc2OCCOC)n[nH]c1C | 3 | 94 | -1 | 48* | 2 | 8
CCN(CC)CC(=O)Nc1cccc2c1C(=O)c1ccccc1C2=O | -4 | 184 | 0 | 5 | -4 | 1
COc1cc(OC)cc(C(=O)O/N=C(\N)c2cccc(C)c2)c1 | 0 | 71 | -29 | 41 | -11 | 14
Nc1cc(Cl)nc(N/N=C/c2ccccc2[N+](=O)[O-])n1 | 2 | 95 | 2 | 52* | 2 | 3
C=CCOc1ccccc1CN(C(=O)CCl)c1ccc2c(c1)OCO2 | -2 | 93 | 1 | 43 | -9 | 3
O=C(O)c1cc(Cl)c(Cl)cc1C(=O)Nc1cccc2cccnc12 | 3 | 96 | 0 | 11 | -5 | 16
